We go through 40 sequences from the OligoGym collection.
Also: reference of the scale not given here.

One test deals with OTP. The test is described as follows: pooled miR-30 sensor sort-seq; sequence = guide strand. The settings on record: shRNA.
The sequence TTCTACACTCTCACACAGTTGT came in with a sensor-assay potency score (higher = more potent) of 0.376.

As for AACATATCACAAATTGACCAGT, the sensor-assay potency score (higher = more potent) was -0.538.

As for TTTCTCTGTACAAAGTTGCAGG, the sensor-assay potency score (higher = more potent) was -0.634.

Turning to TTCCTCGTCACATGACTGCTTT, the sensor-assay potency score (higher = more potent) is -0.353.

TTGACCAGTATGTAACAAGAAT had a sensor-assay potency score (higher = more potent) of -1.1.

Sequence TTAAGTTAAAACATATCACAAA registered a sensor-assay potency score (higher = more potent) of -1.23.

As to TTACAAAAGAAAATTTTGCTTA, the sensor-assay potency score (higher = more potent) was -0.204.

Sequence TTATCTACACAAAACATCCTAT registered a sensor-assay potency score (higher = more potent) of -0.185.

In the case of TGTCCCTTGAACACGTCCGTGT, the sensor-assay potency score (higher = more potent) is -0.222.

Regarding TTGGTAGCAATGCTTGTCCTCC, the sensor-assay potency score (higher = more potent) was -0.441.

The target in a further test is OXGR1. The description is as above. The note with it: shRNA.
In the case of TTACTTTGCATCTCACTGTTGA, the sensor-assay potency score (higher = more potent) came to 0.106.

Consider TGAATGATCACACAGTAGCGGA, for which the sensor-assay potency score (higher = more potent) is -1.12.

The sequence TTGAAATGGAAGCTGAAGCGGA returned a sensor-assay potency score (higher = more potent) of 0.195.

TTGAGTTCATCCGAACTGGTGA came in with a sensor-assay potency score (higher = more potent) of 0.378.

Turning to TTCAGCATAATGATGGTGCTGC, the sensor-assay potency score (higher = more potent) worked out at 0.6.

Consider TAATAGTATTGAGTTCATCCGA, for which the sensor-assay potency score (higher = more potent) is -0.637.

Consider AATAGTATTGAGTTCATCCGAA, for which the sensor-assay potency score (higher = more potent) was -0.145.

TACAACTGCACATCGAGTTTTG displayed a sensor-assay potency score (higher = more potent) of -0.712.

In the case of TTGCATCTCACTGTTGAGCAGA, the sensor-assay potency score (higher = more potent) was -0.0433.

With TAATTTTCTTTGCTTGCTCAAG, the sensor-assay potency score (higher = more potent) was -1.24.

With TACAGGTTGAAATGGAAGCTGA, the sensor-assay potency score (higher = more potent) was -0.61.

The sequence TTTCTTTGCTTGCTCAAGGTTC displayed a sensor-assay potency score (higher = more potent) of -0.282.

Another test addresses OXSR1. Described as above. The settings on record: shRNA.
The sequence TTTACTAACGGAACTCTGGGGA displayed a sensor-assay potency score (higher = more potent) of 0.644.

TTAATCTTAGTACTAGACTGAT gave a sensor-assay potency score (higher = more potent) of -0.309.

In turn, TTTCTTTATCTTGAACACCAGT came in with a sensor-assay potency score (higher = more potent) of -0.815.

Consider TATTGATTCTTTCACTCGGGGA, for which the sensor-assay potency score (higher = more potent) was -0.811.

TATCTGAGCCTTCGACACCAGA yielded a sensor-assay potency score (higher = more potent) of -1.2.

TTGAAGAAATTCTTTATTCTTT showed a sensor-assay potency score (higher = more potent) of -0.617.

The sequence TAATCTTAGTACTAGACTGATT came in with a sensor-assay potency score (higher = more potent) of -1.17.

On to TTTCTTGTGAACCTGATCCTGA, for which the sensor-assay potency score (higher = more potent) came out at 0.134.

With TTCATCATCACTCCACTCCCAG, the sensor-assay potency score (higher = more potent) is -0.375.

Consider TTGTCTGTAAAAACAATCCAAA, for which the sensor-assay potency score (higher = more potent) is -1.04.

TCTTGGTTTCTTGTGAACCTGA came in with a sensor-assay potency score (higher = more potent) of -0.403.

Take TTTGATTGCCACTTTCTCCTTT: the sensor-assay potency score (higher = more potent) was found to be 0.477.

A further test deals with P2RX3. The description is as above. The note with it: shRNA.
As for TTGATGATCCCGATGGTCCAGC, the sensor-assay potency score (higher = more potent) is -0.677.

On to TTCACCTTGGTTACCACCGAGG, for which the sensor-assay potency score (higher = more potent) was -0.997.

As for TTCAGTAACAATCATCTTGGTG, the sensor-assay potency score (higher = more potent) is -0.0732.

In the case of TTCACAACCACCGACTTGGTGG, the sensor-assay potency score (higher = more potent) was -0.566.

As for TTGAGCAGGATGATGTCACAGA, the sensor-assay potency score (higher = more potent) was 0.136.

Take TCAGTAACAATCATCTTGGTGA: the sensor-assay potency score (higher = more potent) stood at 0.681.
